# Assay results from the supplement of paper PMC10338343.
# ± gives the standard deviation.
# Test system: MILI (PIWIL2) piRISC loaded with piRNA #1 (26 nt)
# Assay: pre-steady-state target cleavage rate (min^-1); guide: piRNA #1 5'p-UGAGGUAGUAGGUUGUAUAGUAUCCA; MIWI and MILI are mouse PIWI proteins and EfPiwi is from a freshwater sponge; tags in brackets are library labels; higher = faster piRNA-guided slicing of the target
# Settings: auxiliary factor: 500 nM mouse GTSF1
# In short: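 Cleave-'n-Seq used a transcribed, DNA-blocked target RNA library at 0.1 nM and active affinity-purified piRISC with one synthetic guide at 1 nM, with or without 500 nM GTSF1 partner protein, in HEPES–potassium acetate buffer at 33 °C for 0–8 or 0–960 min. Uncleaved targets were sequenced and normalised to depth and to weakly complementary targets, and three trials were pooled with k3 capped at 0.0001 min^-1. The pre-steady-state cleavage rate was estimated by a burst-and-steady-state fit.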
row,Sequence,pre-steady-state target cleavage rate
1,GGAGACCUAUGUUUACAACGUACUACCUCA,0.00618 ± 0.0026
2,GGAGACCUAAGUAUACUACCUACUACCUCA,0.0377 ± 0.0069
3,GGAGACCUAACUUAACAACCUACUACCUCA,0.0309 ± 0.012
4,GGAGACCUAUGAAUACAACCGUACUACCUCA,0.00389 ± 0.003
5,GGAGACCUUACUAUACUACCUAGUACCUCA,0.035 ± 0.0072
6,GGAGACCUAUGUAAACUACCUACUACCUCA,0.00288 ± 0.0026
7,GGAGACCUUACUAUACAACCUACAACGUCA,0.0109 ± 0.0043
8,GGAGACCAUACUAUAGAACCUACUUCCUCA,0.0428 ± 0.013
9,GGAGAGGAAACUAUACAACCUACUACGUCA,0.034 ± 0.011
10,GGAGACCUAUGUAUACAACCUACUACCAUCA,0.0684 ± 0.01
11,GGAGACCUUACAAUACUACCUACUACCUCA,0.114 ± 0.013
12,GGAGACCUAUGAUAUGUACCUACACCUCA,< 0.0001
13,GGAGACCUUACAAUACAACCUACUACCUGA,0.0872 ± 0.013
14,GGAGACCUAUGAUAACAUCCUACAACCUCA,0.00633 ± 0.0025
15,GGAGACCUUACUAUUCAUCCUACUACCUCA,0.231 ± 0.018
16,GGAGACCUAUGAUAACAACCUACUCACCUCA,0.00465 ± 0.0027
17,GGAGACCAUACUAAACUACCUACUACCUCA,0.142 ± 0.013
18,GGAGACCUAUGAUAUGUUGGUAUACCUCA,< 0.0001
19,GGAGACCUAUCUAUAGAACCUACUUCCUCA,0.00536 ± 0.0024
20,GGAGUCGAUUCUAUACAACCUACUACCUCA,0.182 ± 0.01

row,Sequence,pre-steady-state target cleavage rate
1,GGAGACCUAUCUAUACAUCGUACUACCUCA,0.014 ± 0.0026
2,GGAGACCUAUCUAUACAACCUAGAACCUCA,0.00829 ± 0.0026
3,GGAGACCAUACUAUACAACCUCUACCUCA,0.00997 ± 0.0029
4,GGAGACCUAUGAUAUGUACCAACAACCUCA,< 0.0001
5,GGAGACCUAUGAUAUCAAGGAACUACCUCA,< 0.0001
6,GGAGACCUUACUAUACAACCUCCUACCUCA,0.0597 ± 0.01
7,GGAGACCUAUGUAAACAACCUACAACCUCA,0.0135 ± 0.0041
8,GGAGACCUAUGAUAUGUACUCUACUACCUCA,< 0.0001
9,GGAGACCUAUGUUUACAACCUACUACCUCA,0.0117 ± 0.0031
10,GGAGACCUAUCUAUACAACCUACUUGCUCA,0.109 ± 0.023
11,GGAGACCUAUCUACACAACCUACUACCUCA,0.072 ± 0.0099
12,GGAGACCUAUGAAUGCAACCUACUACCUCA,0.00733 ± 0.0031
13,GGAGACCUAUGAAUACAACCUACUAACUCA,0.00512 ± 0.0027
14,GGAGACCUAUCUUUAGAACCUACUACCUCA,0.0437 ± 0.0095
15,GGAGACGAUACUAUACAACACUACUACCUCA,0.00963 ± 0.0034
16,GGAGACCUAUGAUAUGUACGUACUACCUGA,< 0.0001
17,GGAGUGGAUACUAUACCAACCUACUACCUCA,0.0424 ± 0.0067
18,GGAGACGAUAGUAUACAACCUACUUCCUCA,0.0731 ± 0.015
19,GGAGACCUUACUUACAACCUACUACCUCA,0.0198 ± 0.0056
20,GGAGACCUAUGUAUACAACCUACUACUUCA,0.0634 ± 0.0075
